HepG2 tox = kills HepG2 cells in TGF-b inhibitor counter-screen; AID 588856; 410,000 tested, 0.76% active; HepG2 CAGA-GFP viability, ATP luminescence, 18 h; Potency, µM (doses to about 46.1 µM), most hits filed as cytotoxic
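CellTiter-Glo luminescence gave cytotoxicity after 18 hours at 37 degrees C. The cells were HepG2 CAGA-GFP in 1% FBS DMEM, stimulated with 500 pg/mL TGF-beta after compound addition. %Activity was normalised to no-cell wells (complete cell-killing) and DMSO (no toxicity), and curves were fitted and classified.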
TGFb SMAD3 inh = inhibitors of TGF-b signaling. HepG2 CAGA-GFP TGF-b/SMAD3 reporter, GFP fluorescence, 18 h; TGF-beta stimulated, 500 pg/mL final. Potency, µM (titrated, usually from 46.1 µM), hits mostly inhibitors. 410,000 tested, 1.2% active; further: nearly all actives have a fitted effect of over 65% in size
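Using HEPG2 CAGA-GFP reporter cells at 1000 cells/well, we pinned test compounds, stimulated with recombinant TGF-beta (500 pg/mL final) and measured total well GFP after 18 h.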
DT40 TDP1 no CPT = qHTS for Inhibitors of human tyrosyl-DNA phosphodiesterase 1 (TDP1): qHTS in cells in absence of CPT | 420,000 tested, 15% active | AID 686978, 2013 | DT40 Tdp1-/- hTDP1 cells, no CPT, ATP luminescence, 48 h | Potency, µM (series often up to 46.2 µM), actives largely listed as inhibitors; further: nearly all actives have a fitted effect of over 55% in size
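Chicken DT40 Tdp1-/- cells complemented with human TDP1, screened without camptothecin (DMSO vehicle only), 400 cells/well. Compounds pin-transferred, cells incubated at 37 °C for at least 48 hr. Growth read as ATP-dependent luminescence (CellTiter-Glo, 30 min at RT).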
S-ASM inh = human S-ASM enzyme inhibition; 340,000 tested, 0.006% active; Potency, µM (titrated, usually from 57.5 µM), hits mostly inhibitors; placental ASM, HMU-PC fluorogenic substrate, 60 min; P17405
Target sequence (P17405 47-631 limits assumed): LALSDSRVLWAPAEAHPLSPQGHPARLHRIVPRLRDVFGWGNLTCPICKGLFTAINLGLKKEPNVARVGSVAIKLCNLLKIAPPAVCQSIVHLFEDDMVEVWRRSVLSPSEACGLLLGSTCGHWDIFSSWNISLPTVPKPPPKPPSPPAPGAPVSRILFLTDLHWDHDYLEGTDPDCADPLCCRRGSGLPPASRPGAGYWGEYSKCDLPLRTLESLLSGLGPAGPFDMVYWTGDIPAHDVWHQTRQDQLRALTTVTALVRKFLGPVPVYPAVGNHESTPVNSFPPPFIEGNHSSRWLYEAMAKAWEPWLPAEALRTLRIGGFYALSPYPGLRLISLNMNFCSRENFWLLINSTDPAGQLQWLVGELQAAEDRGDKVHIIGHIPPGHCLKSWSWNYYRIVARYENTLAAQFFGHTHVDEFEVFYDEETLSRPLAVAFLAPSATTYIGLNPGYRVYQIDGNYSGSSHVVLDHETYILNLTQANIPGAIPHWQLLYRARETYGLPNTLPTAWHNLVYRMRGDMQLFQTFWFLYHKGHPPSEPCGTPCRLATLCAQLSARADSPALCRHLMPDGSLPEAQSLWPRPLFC
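Steps: dispense placental human ASM, pin compound, wait 10 min at room temperature, add HMU-PC0 substrate at 9 uM final, incubate 60 min at 37 °C, add stop solution raising pH to 10, read fluorescence.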
TDP1 cell CPT = growth inhibition of DT40 Tdp1-/-;hTDP1 cells with camptothecin (screen for TDP1 inhibitors) | 420,000 tested, 12% active | chicken DT40 Tdp1-/-;hTDP1 cells + 20 nM CPT, ATP luminescence, 48 h | Potency, µM (titrated, usually from 46.2 µM), usual class: inhibitors | AID 686979; further: nearly all actives have a fitted effect of over 55% in size
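Chicken DT40 Tdp1-/- cells stably complemented with human TDP1 were seeded at 400 cells/well in medium containing 20 nM camptothecin, exposed to pin-transferred compounds, and grown at 37 °C for at least 48 hr. Viability was read as ATP luminescence.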
IL-1B inflam inh = inflammasome signaling inhibition, IL-1 beta readout; THP-1 LPS/ATP IL-1B secretion, AlphaLISA, 16 h; active compounds read low; activity change, % at 57.5 µM; 360,000 tested, 4.7% active; AID 743279; in the data active means activity change below about -50%; inconclusive means mostly about -30% to -49%
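Secreted IL-1B measured by AlphaLISA bead assay after 16 h compound exposure of THP-1 cells; compounds (final up to 57.5 uM) added 1 h before LPS (250 ng/mL) and ATP (1.25 mM) stimulation; lower signal means less secretion.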
Numbers stand for hits; ! = a repeat was not active. A selection: hits, their analogues and other compounds. The true share with any hit is near 19%. Unless noted, the call rests on the fitted dose curve; in most records, active means well fitted curve in the direction sought with a large enough effect; inconclusive means small, poorly fitted or top-dose-only effect, or another doubt; inactive means no such curve, though single readings can be large; an effect the other way counts as inactive or inconclusive.

Results for COc1ccc(NC(=O)c2cnc(N3CCOCC3)c3ccccc23)cc1OC ?
HepG2 tox: inactive; TGFb SMAD3 inh: inactive; DT40 TDP1 no CPT: inconclusive; TDP1 cell CPT: inconclusive

What do the screens show for `COc1ccc(C(=O)NCC(c2ccc(Cl)cc2)N2CCCCC2)cc1` (stereo unspecified)?
HepG2 tox: inactive; TGFb SMAD3 inh: inactive; DT40 TDP1 no CPT: 12µM; TDP1 cell CPT: 15µM

How did Cc1nn(CC(=O)N2CCc3ccccc32)c(C)c1S(=O)(=O)NC(C)(C)C do in these assays?
HepG2 tox: inactive; TGFb SMAD3 inh: inconclusive; DT40 TDP1 no CPT: inactive; S-ASM inh: inactive; TDP1 cell CPT: inactive; IL-1B inflam inh: inactive

What do the screens show for `CCN1CCN(S(=O)(=O)c2c(C)cc(C)cc2C)CC1`?
HepG2 tox: inactive; TGFb SMAD3 inh: inactive; DT40 TDP1 no CPT: inactive; S-ASM inh: inactive; TDP1 cell CPT: inactive; IL-1B inflam inh: inactive

What do the screens show for `COc1ccc(-n2c(Cc3cccn3C)nnc2SCC(=O)Nc2cccc(F)c2)cc1`?
HepG2 tox: inactive; TGFb SMAD3 inh: inactive; DT40 TDP1 no CPT: 26µM; S-ASM inh: inactive; TDP1 cell CPT: 23µM; IL-1B inflam inh: inconclusive

Results for O=C(Cc1ccc(Cl)cc1)N/N=C/c1ccc(O)c(O)c1 ?
HepG2 tox: inactive; TGFb SMAD3 inh: inconclusive; DT40 TDP1 no CPT: 13µM; TDP1 cell CPT: inconclusive; IL-1B inflam inh: inactive

Results for CCc1ccc(CNC(=O)c2sc3ncccc3c2-n2c(C)ccc2C)cc1 ?
HepG2 tox: inactive; TGFb SMAD3 inh: 11µM; DT40 TDP1 no CPT: 21µM; TDP1 cell CPT: 15µM

What do the screens show for `Cc1cc(Cn2nnc3ccccc32)c(O)c(C(C)(C)C)c1`?
HepG2 tox: inactive; TGFb SMAD3 inh: inconclusive; DT40 TDP1 no CPT: 16.4µM; S-ASM inh: inactive; TDP1 cell CPT: 16.4µM; IL-1B inflam inh: inactive

What do the screens show for `CN(C)C(=O)CCc1ccc2c3c([nH]c2c1)[C@]1(C)[C@@H](C(=O)N2CCCCC2)C[C@H](CC(=O)NCc2ccco2)C(=O)N1CC3`?
HepG2 tox: inactive; TGFb SMAD3 inh: inconclusive; DT40 TDP1 no CPT: inactive; S-ASM inh: inactive; TDP1 cell CPT: inactive; IL-1B inflam inh: inactive

How did CCc1ccc(NC(=O)NCC2CCN(Cc3cccc(Cl)c3)CC2)cc1 do in these assays?
HepG2 tox: inactive; TGFb SMAD3 inh: inactive; DT40 TDP1 no CPT: 13µM; S-ASM inh: inactive; TDP1 cell CPT: inconclusive; IL-1B inflam inh: inactive

What do the screens show for `COc1cc(-c2nnc(-c3cccs3)o2)cc(OC)c1OC`?
HepG2 tox: inactive; TGFb SMAD3 inh: inactive; DT40 TDP1 no CPT: inconclusive; S-ASM inh: inactive; TDP1 cell CPT: inconclusive; IL-1B inflam inh: inactive

How did CCOC(=O)c1c(C)oc2ccc(NS(=O)(=O)c3ccc4c5c(cccc35)C(=O)N4)cc12 do in these assays?
HepG2 tox: inactive; TGFb SMAD3 inh: inactive; DT40 TDP1 no CPT: inconclusive; S-ASM inh: inactive; TDP1 cell CPT: inconclusive; IL-1B inflam inh: inactive

What do the screens show for `CCC(=O)Nc1nnc(S(=O)(=O)N(CC)c2ccc(OC)cc2)s1`?
HepG2 tox: inactive; TGFb SMAD3 inh: inactive; DT40 TDP1 no CPT: inactive; S-ASM inh: inactive; TDP1 cell CPT: inactive; IL-1B inflam inh: inactive

What do the screens show for `O=C(CSc1nnc(-c2ccccc2)c(-c2ccccc2)n1)NCc1ccco1`?
HepG2 tox: inactive; TGFb SMAD3 inh: inactive; DT40 TDP1 no CPT: 23µM; S-ASM inh: inactive; TDP1 cell CPT: inconclusive; IL-1B inflam inh: inactive

What do the screens show for `Cc1cc(C)cc(NC(=O)CCn2cnc3ccccc3c2=O)c1`?
HepG2 tox: inactive; TGFb SMAD3 inh: inactive; DT40 TDP1 no CPT: inactive; TDP1 cell CPT: inactive

Results for O=C(NCc1ccccc1)C1CCCN1C(=O)Nc1ccccc1[N+](=O)[O-] (stereo unspecified) ?
HepG2 tox: inactive; TGFb SMAD3 inh: inactive; DT40 TDP1 no CPT: inactive; S-ASM inh: inactive; TDP1 cell CPT: inactive; IL-1B inflam inh: inactive

Screening data (PubChem BioAssay)
